Source: PubChem
This is a sample that favours compounds with a hit; in the whole collection about 10% have one here.
MCF10A rerep – A quantitative high throughput screen for small molecules that induce DNA re-replication in MCF 10a normal breast cells; Potency, µM (titrated, usually from 46.1 µM), for the others: at the top dose activity, positive = re-replication, most hits filed as activators; 2.9% of 350,000 active; MCF 10A DNA re-replication, Hoechst nuclear intensity, 48 h; further: % of control where 0% means no effect; nearly all actives have a fitted effect of over 50% in size
RORgamma inh – qHTS for inhibitors of ROR gamma transcriptional activity | Potency, µM (top dose mostly 53.6 µM), for the others: top-dose activity change, negative = inhibition, actives largely listed as inhibitors | 5.4% of 310,000 active | Drosophila S2 Gal4-RORgamma UAS-luciferase reporter, 20 h; further: on the % scale 0 is the no-effect control and ±100 the full control effect; nearly all actives have a fitted effect of over 60% in size
Target sequence (P51450 whole entry, looked up, the tested form may be a part): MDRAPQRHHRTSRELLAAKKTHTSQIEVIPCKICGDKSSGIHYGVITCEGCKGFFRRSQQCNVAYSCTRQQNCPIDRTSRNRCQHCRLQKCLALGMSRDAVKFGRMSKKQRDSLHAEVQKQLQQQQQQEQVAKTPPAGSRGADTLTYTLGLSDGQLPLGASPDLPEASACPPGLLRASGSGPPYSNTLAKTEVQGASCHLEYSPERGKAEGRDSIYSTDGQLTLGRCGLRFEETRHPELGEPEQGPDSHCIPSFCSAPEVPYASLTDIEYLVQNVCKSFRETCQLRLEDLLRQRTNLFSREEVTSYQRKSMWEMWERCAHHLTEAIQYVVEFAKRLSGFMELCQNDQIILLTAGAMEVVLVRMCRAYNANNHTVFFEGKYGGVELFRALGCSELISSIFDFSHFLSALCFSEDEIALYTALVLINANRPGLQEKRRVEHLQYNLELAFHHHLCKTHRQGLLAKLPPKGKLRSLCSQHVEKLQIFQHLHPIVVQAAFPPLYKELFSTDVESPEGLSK
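Using a luciferase readout, inhibitors were identified by reduced reporter activity in Drosophila cells coexpressing a copper-inducible Gal4–ROR gamma fusion and UAS-driven Photinus luciferase, incubated 20 hr after 700 uM copper sulfate.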
Gal4-VP16 FLuc – VP16 counterscreen qHTS for inhibitors of ROR gamma transcriptional activity; Drosophila S2 Gal4-VP16 UAS-luciferase, luminescence, 20 h; Potency, µM (titrated, usually from 53.6 µM), for inactives: top-dose activity, negative = inhibition, usual class: inhibitors; 3.5% of 310,000 active; AID 2546, 2010;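 further: Gal4-VP16 expression switched on by copper sulfate through the metallothionein promoter; on the % scale 0 is the no-effect control and ±100 the full control effect; nearly all actives have a fitted effect of over 50% in size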
KB-V1 cytotox – qHTS assay for MDR1-selective chemotherapeutics: Primary screen using the drug-selected MDR subline cells KB-V1; KB-V1 MDR cells viability, CellTiter-Glo, 72 h; Potency, µM (titrated, usually from 46.1 µM), actives largely listed as cytotoxic; 3.4% of 400,000 active; AID 1347076, 2019; further: on the % scale 0 is the no-effect control and ±100 the full control effect; nearly all actives have a fitted effect of over 60% in size
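Potencies derive from concentration-effect curves fitted to normalized luminescence (CellTiter-Glo) of KB-V1 cells treated for 72 h at 37 degrees C in phenol-red-free DMEM containing 10% FBS.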
SW480 rereplic – A quantitative high throughput screen for small molecules that induce DNA re-replication in SW480 colon adenocarcinoma cells; SW480 DNA re-replication, Hoechst DNA content imaging, 48 h; Potency, µM (titrated, usually from 46.1 µM), for the others: at the highest dose re-replication activation, usual class: activators; 1.8% of 340,000 active; AID 624297, 2012; further: % of control where 0% means no effect; nearly all actives have a fitted effect of over 55% in size
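Hoechst fluorescence of nuclei (405 nm excitation, 500-530 nm emission) measured by plate-scanning imager after 48 hr compound exposure at 37 C; re-replication scored as increased number of nuclei with elevated intensity.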
KB-3-1 tox – qHTS assay for MDR1-selective chemotherapeutics: Primary screen using the parental adenocarcinoma cell KB-3-1. KB-3-1 viability, CellTiter-Glo ATP luminescence, 72 h. Potency, µM (doses to about 46.1 µM), hits mostly cytotoxic. 1.4% of 400,000 active; further: on the % scale 0 is the no-effect control and ±100 the full control effect; nearly all actives have a fitted effect of over 60% in size
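Luminescent ATP read-out (CellTiter-Glo) measures survival of drug-naive KB-3-1 cells after 72 h compound exposure at 37 °C. Titration series was screened from lowest to highest concentration, with DMSO vehicle plates as background controls.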
* = called active by the depositor; [ ] = dose if it differs, or a comment. The call rests on the fitted dose curve; in most records, active means well fitted curve in the direction sought with a large enough effect; inconclusive means small, poorly fitted or top-dose-only effect, or another doubt; inactive means no such curve, though single readings can be large; an effect the other way counts as inactive or inconclusive. Potency means the concentration at half of the fitted maximal effect.

`CCCCc1ccc(/C(C)=N/Nc2cc(N3CCOCC3)nc(C)n2)cc1` gave MCF10A rerep 20.6µM*, RORgamma inh 12.6µM*, Gal4-VP16 FLuc inconclusive, KB-V1 cytotox inconclusive, SW480 rereplic inconclusive and KB-3-1 tox inactive.
O=C1OCCN1C(=O)[C@H]1[C@H](c2ccccc2)C(c2ccccc2)=NN1c1ccccc1 was read as MCF10A rerep 20.6µM*, RORgamma inh -1.6%, Gal4-VP16 FLuc 13.8%, KB-V1 cytotox inactive, SW480 rereplic -4.7% and KB-3-1 tox inactive.
CN1CCN(CCCNC(=O)Cn2c(-c3cccs3)cc3cc(Cl)ccc32)CC1 was read as KB-V1 cytotox inactive and KB-3-1 tox inactive.
For COc1ccccc1NS(=O)(=O)c1ccc2c(c1)OCCO2 the results were MCF10A rerep 1.8%, RORgamma inh -6.5%, Gal4-VP16 FLuc 17.4%, KB-V1 cytotox inactive, SW480 rereplic -1.7% and KB-3-1 tox inactive.
Cc1cc2cc(CNC(=O)NC3CCCCC3)ccc2[nH]1 was read as MCF10A rerep inconclusive, RORgamma inh inconclusive, Gal4-VP16 FLuc -3.9%, KB-V1 cytotox inactive, SW480 rereplic 3.8% and KB-3-1 tox inactive.
Screening c1ccc(C(NCc2cccnc2)(c2ccccc2)c2ccccc2)cc1 returned RORgamma inh -31.1% and Gal4-VP16 FLuc 0.1%.
O=C(Nc1ccc2c(c1)OCCO2)Nc1nnc(-c2ccncc2)s1 was read as KB-V1 cytotox inactive and KB-3-1 tox inactive.
For O=c1c(S(=O)(=O)c2ccc(Cl)cc2)cn(Cc2ccc(F)cc2)c2ccc(F)cc12 the results were KB-V1 cytotox inactive and KB-3-1 tox inactive.
CCOC(=O)c1cccc(NC(=O)/C=C/c2ccc([N+](=O)[O-])cc2)c1 was read as MCF10A rerep 18.2%, RORgamma inh -4.0%[10 µM], Gal4-VP16 FLuc inconclusive, KB-V1 cytotox 4.11µM*, SW480 rereplic -1.2% and KB-3-1 tox inactive.
CN1CCN(C(c2ccc(Br)cc2)c2cc(Cl)c3cccnc3c2O)CC1 (stereo unspecified) was read as MCF10A rerep inconclusive, RORgamma inh 2.82µM*, Gal4-VP16 FLuc 0.794µM*, KB-V1 cytotox inactive, SW480 rereplic inconclusive and KB-3-1 tox inconclusive.
For COc1ccc(N2C(c3cc(OC)cc(OC)c3)=Cc3ccccc3C2CC(C)=O)cc1 (stereo unspecified) the results were KB-V1 cytotox inactive and KB-3-1 tox 23.1µM*.
For COc1ccc(C2Cc3ccccc3C(=O)O2)cc1 (stereo unspecified) the results were MCF10A rerep -2.8%, RORgamma inh 14.8%, Gal4-VP16 FLuc 0.0%, KB-V1 cytotox inconclusive, SW480 rereplic 20.6µM* and KB-3-1 tox inactive.
For COCc1ccc(-c2c(-c3ccsc3)oc(=O)c3cc(OC)c(OC)cc23)cc1 the results were MCF10A rerep 3.66µM*, KB-V1 cytotox inconclusive, SW480 rereplic 1.4% and KB-3-1 tox inconclusive.
For O=C(c1cc(-c2ccco2)on1)N1CCN(C(c2ccccc2)c2ccccc2)CC1 the results were MCF10A rerep inconclusive, RORgamma inh 30.0%, Gal4-VP16 FLuc -0.6%, KB-V1 cytotox inactive, SW480 rereplic 3.98µM* and KB-3-1 tox inactive.
For O=C(c1ccc(NS(=O)(=O)c2ccccc2)cc1)N1CCCCCC1 the results were MCF10A rerep -1.9%, RORgamma inh 29.7%, Gal4-VP16 FLuc 5.6%, KB-V1 cytotox inconclusive, SW480 rereplic -5.3% and KB-3-1 tox inactive.
CCOc1ccc(-n2c(=O)c3sc4ccccc4c3n(Cc3cccc(C)c3)c2=O)cc1 was read as KB-V1 cytotox inactive and KB-3-1 tox inactive.
For O=C(CCn1c(=O)[nH]c2ccsc2c1=O)N1CCN(c2cccc(Cl)c2)CC1 the results were MCF10A rerep inconclusive, RORgamma inh inconclusive, Gal4-VP16 FLuc -25.3%, KB-V1 cytotox inactive, SW480 rereplic 4.8% and KB-3-1 tox 20.6µM*.
`C[C@H](NC(=O)c1nc[nH]c1C(=O)NC(c1ccccc1)c1ccccc1)C(=O)OCc1ccccc1` gave MCF10A rerep -21.1%, RORgamma inh inconclusive, Gal4-VP16 FLuc 35.5µM*, KB-V1 cytotox inactive, SW480 rereplic 3.7% and KB-3-1 tox inactive.
Screening Cc1ccc(-c2cn3cccc(C)c3n2)cc1NS(=O)(=O)c1ccccc1 returned KB-V1 cytotox inactive and KB-3-1 tox inactive.
COc1cc(O)ccc1C(C)=O was read as RORgamma inh 4.8% and Gal4-VP16 FLuc 6.6%.
Cc1ccc(OCC(=O)OCC(=O)NC2CCS(=O)(=O)C2)cc1C (stereo unspecified) was read as KB-V1 cytotox inactive and KB-3-1 tox inactive.
CCOC(=O)N1CCN(C(=O)CCCn2c(=S)[nH]c3ccccc3c2=O)CC1 was read as MCF10A rerep -7.9%, RORgamma inh -2.7%, Gal4-VP16 FLuc -13.3%, KB-V1 cytotox inactive, SW480 rereplic -5.6% and KB-3-1 tox inactive.
For CCCCCCC(=O)NNC(=O)c1c(O)c2ccccc2n(CC)c1=O the results were MCF10A rerep 19.9%, RORgamma inh 11.2µM*, Gal4-VP16 FLuc inconclusive, KB-V1 cytotox inconclusive, SW480 rereplic 20.2% and KB-3-1 tox inactive.
Screening Cc1ccc(NC(=O)C2CCCN(c3ncccn3)C2)c(C)c1 (stereo unspecified) returned MCF10A rerep -32.6%, RORgamma inh 3.5%, Gal4-VP16 FLuc 28.8%, KB-V1 cytotox inactive, SW480 rereplic -19.9% and KB-3-1 tox inactive.
Screening Fc1ccc(CNC(=S)NC2CCCCC2)cc1 returned MCF10A rerep -2.1%, RORgamma inh 5.01µM*, Gal4-VP16 FLuc 11.2µM*, KB-V1 cytotox inactive, SW480 rereplic inconclusive and KB-3-1 tox inactive.
Screening Cc1ccc(-c2n[nH]c(=S)n2/N=C/c2ccc(C(=O)O)cc2)cc1 returned MCF10A rerep 5.3%, RORgamma inh -17.9%, Gal4-VP16 FLuc -1.8%, KB-V1 cytotox inactive, SW480 rereplic 4.4% and KB-3-1 tox inactive.
Cn1ncc2c(NCc3ccco3)ncnc21 was read as KB-V1 cytotox inactive and KB-3-1 tox inactive.
For O=S(=O)(c1ccc2oc3ccccc3c2c1)N1CCOCC1 the results were MCF10A rerep 0.5%, RORgamma inh -0.5%, Gal4-VP16 FLuc 17.7%, KB-V1 cytotox 16.4µM*, SW480 rereplic -8.2% and KB-3-1 tox inactive.
CC(C)C(=O)NC(c1cccc([N+](=O)[O-])c1)c1c(O)ccc2ccccc12 (stereo unspecified) was read as MCF10A rerep -3.3%, RORgamma inh 3.0%, Gal4-VP16 FLuc 6.6%, KB-V1 cytotox inactive, SW480 rereplic 2.7% and KB-3-1 tox inactive.
